Compounds with a hit are over-represented: about 1.1% of the library has one in this group of screens.
Hsp90 Hop PPI = qHTS Assay for Disrupters of an Hsp90 Co-Chaperone Interaction; Hsp90 C-terminal peptide / TPR2A (Hop) interaction, human; AlphaScreen TPR2A-His6 binding biotin-Hsp90 C-terminal peptide; Potency, µM (doses to about 57 µM); 0.44% of 71,000 active; active means well fitted curve in either direction with a large enough effect; inconclusive means small, poorly fitted or top-dose-only effect, or another doubt
GBA activity = Glucocerebrosidase; Lysosomal acid glucosylceramidase (Homo sapiens), P04062; purified enzyme, resorufin glucoside fluorescence (screen aimed at inhibitors), 20 min; Potency, µM; 1.1% of 48,000 active; AID 360, 2006; in the data active means potency below about 15 µM; inconclusive means mostly about 16 µM to 33 µM;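 further: the screen sought inhibitors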
Target sequence (P04062 whole entry, looked up): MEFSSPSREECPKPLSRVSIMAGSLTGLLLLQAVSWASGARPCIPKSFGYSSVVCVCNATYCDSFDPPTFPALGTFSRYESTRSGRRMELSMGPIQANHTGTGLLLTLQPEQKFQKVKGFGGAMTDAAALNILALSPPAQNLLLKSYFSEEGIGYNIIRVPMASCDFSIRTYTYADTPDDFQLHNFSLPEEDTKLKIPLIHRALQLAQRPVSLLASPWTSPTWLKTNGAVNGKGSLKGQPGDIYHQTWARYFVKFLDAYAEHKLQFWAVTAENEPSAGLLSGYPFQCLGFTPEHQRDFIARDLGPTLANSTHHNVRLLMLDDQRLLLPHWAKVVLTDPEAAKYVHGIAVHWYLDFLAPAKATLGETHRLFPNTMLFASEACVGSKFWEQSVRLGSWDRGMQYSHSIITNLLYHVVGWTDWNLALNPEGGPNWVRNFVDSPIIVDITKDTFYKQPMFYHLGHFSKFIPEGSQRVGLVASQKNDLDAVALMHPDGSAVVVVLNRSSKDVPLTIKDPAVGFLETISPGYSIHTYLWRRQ
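Wild-type enzyme at 0.2 nM final in 50mM citric acid/KH2PO4, 10mM sodium taurocholate, 0.01% tween-20, pH 5.9, with resorufin beta-D-glucopyranoside at 30 uM final. Compounds titrated, 20 min at RT, red fluorescence read; AC50 from titration.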
UbGFP stabilizer = Ubiquitin-GFP Assay | Ubiquitin-GFP reporter cells, proteasome inhibition, GFP fluorescence; response scale: untreated = 0%, 10 µM MG-132 = 100% | Potency, µM (top dose mostly 45.9 µM), actives largely listed as activators | 67,000 tested, under 10 active | AID 526, 2006; active means well fitted activation curve with a large enough effect, not every such curve was filed as active; inconclusive means small, poorly fitted or top-dose-only effect, or another doubt; inactive means no such curve, though single readings can be large or run the other way
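Proteasome block read as GFP accumulation: ubiquitin(G76V)-GFP U2OS cells exposed to compound (2.9 nM–46 uM) for 4 hr at 37 C. Normalization used untreated cells as 0% and 10 uM MG-132 as 100%; concentration-response curves fitted.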
GFP derepression = qHTS Assay for Epigenetic Modulators | 0.09% of 68,000 active | Potency, µM (titrated, usually from 46.1 µM) | mouse C127i GFP locus derepression, cytometry, 30 h
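Read-out is the number of GFP-positive cells, scored as fluorescent objects 20 to 120 um wide, reflecting derepression of a silenced CMV-GFP reporter in murine C127i cells after 30 h compound exposure at 37 C.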
USP2a inhib = qHTS Assay for Inhibitors of Ubiquitin-specific Protease USP2a; Ubiquitin carboxyl-terminal hydrolase 2 (Homo sapiens), O75604; USP2a enzymatic assay, qHTS inhibition; Potency, µM (top dose mostly 38.3 µM), most hits filed as inhibitors; 0.1% of 60,000 active; AID 927, 2007; further: nearly all actives have a fitted effect of over 60% in size
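Coupled readout: USP2-cleaved Ub-PLA2 (20nM final) turns over NBD C6-HPC (20uM final), Ex 460nm/Em 535nm after 2.5 h, time-zero read flagging artifacts. Enzyme (20nM final, pH 8.0 Tris) given 30 min RT with compound first; NEM defines full inhibition.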
HBB splice mod = qHTS Assay for Modulators of Hemoglobin Beta Chain Splicing. Potency, µM (top dose mostly 46.1 µM), usual class: activators. HBB splicing reporter cell assay, activation; EGFP reporter with mutant IVS2-654 intron; response scale: normalised to 500 nM splice-correcting PNA. 0.06% of 65,000 active
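Compounds were applied for 2 days to HeLa EGFP-654 cells, 500/well in Optimem with 2% FCS. The reporter's EGFP is disrupted by mis-splicing of beta-globin intron IVS2-654. Readout: summed well GFP fluorescence from 488 nm laser scanning; reference was 500 nM antisense […] 654 PNA.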
Large screens that a line does not name were inactive. Unless noted, the call rests on the fitted dose curve; in most records, active means well fitted curve in the direction sought with a large enough effect; inconclusive means small, poorly fitted or top-dose-only effect, or another doubt; inactive means no such curve, though single readings can be large; an effect the other way counts as inactive or inconclusive.

NC(=O)c1ncn([C@@H]2O[C@@H](CO)[C@@H](O)[C@H]2O)c1O	none (no result: GBA activity)
O=C1C[C@@H](O)[C@@H](O)[C@H]2[C@@H]3C(=O)N(C4CCCCC4)C(=O)[C@@H]3CC[C@H]12	none (no result: Hsp90 Hop PPI, GBA activity, UbGFP stabilizer, GFP derepression, USP2a inhib)
C=CCn1cnc2c(c1=O)c1nc3ccccc3nc1n2/N=C/c1ccccn1	GBA activity 8.41
O=c1[nH]c(-c2ccccc2O)nc2c1CCCC2	GBA activity 7.5
Cc1ccccc1CS(=O)(=O)c1nnc([C@H](CC(C)C)NC(=O)OC(C)(C)C)o1	GFP derepression inconclusive (no result: GBA activity)
c1ccc(Nc2cccc3ccccc23)cc1	none (no result: GBA activity, UbGFP stabilizer, GFP derepression, USP2a inhib)
CC(C)[C@@H](CC(=O)N[C@@H]1CCCC[C@H]1C(=O)N[C@H](CC(=O)N[C@@H](CCC(=O)O)CC(=O)O)Cc1c[nH]c2ccccc12)NC(=O)C[C@H](Cc1c[nH]c2ccccc12)NC(=O)[C@@H]1CNCC[C@H]1N	Hsp90 Hop PPI 16µM (no result: GBA activity, UbGFP stabilizer, GFP derepression, USP2a inhib)
COc1ccc(N(CC(=O)NC2CCCC2)C(=O)Cn2nnc(-c3ccc(C)cc3)n2)cc1OC	GBA activity 9.4 (no result: HBB splice mod)
FC(F)(F)c1ccccc1-c1nc(N2CCOCC2)c2ccccc2n1	USP2a inhib 10µM (no result: GBA activity)
COc1ccc(NC(=O)CN2CCN(c3ccc(Cl)cc3)CC2)c(OC)c1	USP2a inhib 13µM
O=C(Nc1ccc(SC(F)F)cc1)c1ccc2nccnc2c1	GBA activity 12.4
Clc1ccc(OCc2nc(-c3ccccn3)n[nH]2)cc1	Hsp90 Hop PPI 16µM, GFP derepression inconclusive
CN(C)c1ccc(/C=N/n2ncc3ccccc32)cc1	Hsp90 Hop PPI 25µM, GBA activity inconclusive
COCC(=O)NCCNc1nc2ccc(C)cc2cc1C	GBA activity 2.8 (no result: USP2a inhib)
O=C(O)c1[nH]c2c([N+](=O)[O-])cc([N+](=O)[O-])cc2c1C(=O)O	none (no result: GBA activity, USP2a inhib)
CCN1CCN(c2cc(C)c3cc(NC(=O)c4ccc5c(c4)OCO5)ccc3n2)CC1	none (no result: GBA activity, GFP derepression, USP2a inhib)
N[C@@H](Cc1c[nH]c2ccc([N+](=O)[O-])cc12)C(=O)O	none (no result: GBA activity, USP2a inhib)
CCCCCCCCCCCC(CC1OC(=O)C1CCCCCC)OC(=O)C(CC(C)C)NC=O (stereo not drawn)	USP2a inhib 10µM (no result: Hsp90 Hop PPI, GBA activity, UbGFP stabilizer, GFP derepression, HBB splice mod)
CCCCC#CC1C=CC(OC(C)=O)C(COC(C)=O)O1 (stereo not drawn)	none (no result: Hsp90 Hop PPI, GBA activity, UbGFP stabilizer, GFP derepression, USP2a inhib)
O=C(Nc1nc(-c2ccccn2)cs1)C1COc2ccccc2O1 (stereo not drawn)	Hsp90 Hop PPI 16µM (no result: GBA activity, GFP derepression, USP2a inhib)
COC(=O)c1cn(CCOc2ccccc2)c2ccccc12	Hsp90 Hop PPI 25µM (no result: GBA activity)
O=C(CN1C2=NCCCN2c2ccccc21)c1ccc(Br)s1	GBA activity 6.6 (no result: HBB splice mod)
C[C@@H]1O[C@H]2C3=C(C(=O)[C@H]4O[C@@H]4[C@H]3O)[C@@H]1[C@@H]1[C@@H](C)OC=C3[C@H](O)[C@H]4O[C@@H]4/C(=N\OCc4ccccc4)[C@]312	none (no result: Hsp90 Hop PPI, GBA activity, UbGFP stabilizer, GFP derepression, USP2a inhib)
NCCC1([N+](=O)[O-])CCNCC1	none (no result: GBA activity, USP2a inhib)
O=C(Nc1ccc(OC(F)(F)F)cc1)C1=NCCN1	GBA activity 2 (no result: HBB splice mod)
C=CCn1c(/N=C/c2ccc(N(C)C)cc2)nc2ccccc21	none
O=C(CCCCCNc1nc(=S)[nH]c2ccccc12)N1CCN(c2ccccn2)CC1	GBA activity 5.73
CC(C)(C)OC(=O)N[C@@H](Cc1ccccc1)c1nnc(S(=O)(=O)Cc2cccc(F)c2)o1	GBA activity 14.8
COc1cc2c(C#N)c(N3CCN(c4ccccc4OC)CC3)nc(N)c2c(N)n1	none
CN(CCNC(=O)c1cn(C)c2ccc(S(=O)(=O)N(C)C)cc2c1=O)CCc1ccccc1	none (no result: GBA activity, GFP derepression, USP2a inhib)
OCCN1CCN(C(=S)c2ccc(Cl)c(Cl)c2)CC1	Hsp90 Hop PPI inconclusive, GBA activity 10
CCN(c1cccc(C)c1)S(=O)(=O)c1ccc2[nH]c(=O)c(=O)[nH]c2c1	GBA activity 7.43
O=C(CSc1nnc(C2COc3ccccc3O2)o1)NC1CCCCC1 (stereo not drawn)	none (no result: GBA activity, USP2a inhib)
CCC(=O)Nc1ccc(C(=O)Nc2cccnc2)cc1	GBA activity 6.59
O=c1[nH]c(N2CCc3ccccc3C2)nc2c1CCCC2	GBA activity 4.6
